# In the library only some 6.3% were active in any assay of this set; here they are far more common.
# Spn MK inh = S. pneumoniae MK inhibitors, primary screen, biochemical, PK/LDH-coupled NADH absorbance; purified MK, PK/LDH-coupled NADH absorbance 340 nm; 65,000 compounds, 0.48% hits; inhibition, % at 10 µM;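 active means ranked among the strongest by inhibition in the single 10 µM screen, a fixed top-ranked set picked for dose follow-up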
# PMK inhibit = S. pneumoniae PMK inhibitors, primary screen, biochemical, mevalonate pathway, pilot trial included. 65,000 compounds, 0.49% hits. purified PMK, PK/LDH-coupled NADH absorbance 340 nm. inhibition, % at 10 µM;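 active means top-ranked compounds by inhibition in the single 10 µM screen, taking a fixed number of the strongest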;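 further: 0% = full reaction with DMSO carrier and 100% = background rate without enzyme reaction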
# A340 absorber = compound light absorbance at 340 nm, profiling panel, artefact control, biochemical, MLSMR library, data from PS, PMK, MK assays | AID 708, 2007 | fold change at 10 µM | 65,000 tested, under 10 active | compound absorbance at 340 nm, fold over control;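 active means at 10 µM dose, initial 340 nm absorbance at least 2 fold that of control wells; inactive means change under 2 fold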;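 further: initial absorbance extrapolated from kinetic A340 decline of NADH oxidation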
# Autofluor 339 = intrinsic fluorescence of library compounds, ex339/em460 – biochemical, MLSMR library, data from DPM-DC assay, artefact control, profiling panel; compound autofluorescence, ex339/em460 nm, NADH buffer; hits give high values; 1 = no-compound wells, NADH background; fluorescence fold increase at 10 µM; 65,000 compounds, 5.5% hits;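 active means at 10 µM, mean starting fluorescence two-fold or more over control wells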;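 further: signal is the first read of a kinetic run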
# DPM-DC inhibit = S. pneumoniae DPM-DC inhibitors, primary screen, biochemical, PK/LDH-coupled NADH fluorescence; purified DPM-DC; diphosphomevalonate decarboxylase (Streptococcus pneumoniae D39); 65,000 compounds, 0.49% hits; AID 556, 2006; calls only at 10 µM;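 active means the 320 compounds with the highest percent inhibition in the single-dose primary screen, excluding strongly autofluorescent ones, cut at about 32% in these data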;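 further: kinetic rate of NADH fluorescence loss reporting ADP formed by the decarboxylase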
# NADH coupling = inhibitors of PK/LDH coupling enzymes, profiling panel, artefact control, biochemical, MLSMR library; 65,000 compounds, 0.02% hits; IC50, µM (highest dose often 10 µM), without a hit: at the top dose inhibition; coupled PK/LDH NADH assays, four targets;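 active means single-dose screening hits from any of four coupled enzyme assays that gave an IC50 when retested across doses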;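 further: the DPM-DC format reads NADH fluorescence rather than 340 nm absorbance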
# * hit, by the source's call; i = inactive; · = not tested or not shown; + = active, no number.
SMILES,Spn MK inh,PMK inhibit,A340 absorber,Autofluor 339,DPM-DC inhibit,NADH coupling
COCc1cc(C)[nH]c(=O)c1C#N,4,0,1.1,2.2*,·,2%
CCOC(=O)c1cc2sccc2n1CC(=O)N1CCN(C(=O)c2ccco2)CC1,15,3,0.98,1.1,i,6%
Cc1cn(S(=O)(=O)c2ccc(Br)c3ccccc23)cn1,0,2,1,1,i,1%
N#Cc1c2c(c(N3CCN(c4ccccn4)CC3)n3c1nc1ccccc13)CCC2,5,0,1,1.2,i,2%
c1ccc(NC(=NCc2ccco2)c2ccccc2)cc1,0,27*,1,1.1,i,9%
CC(=O)c1ccccc1Oc1nc(CN2CCOCC2)nc2scc(-c3cccs3)c12,3,15,0.98,1,i,3%
CCOC(=O)C1=C(C)N=C(/N=C/N(C)C)SC1c1ccccc1 (stereo not given),2,24,1.1,1,i,9%
CCCCN(CC)CCNC(=O)c1cc2c(=O)n(C)c3ccccc3c2n1C,8,9,1.1,2.1*,·,9%
COc1ccc(Cl)cc1NC(=O)C1CCCN(S(=O)(=O)c2cccc3nonc23)C1 (stereo not given),54*,17,1,1.1,i,24%
COc1cc(OC)cc(-c2nc(-c3cc4cc(C)ccc4nc3OC)no2)c1,4,10,1.1,2.6*,i,7%
Cc1cc(=O)oc2c(CN3CCC(C)CC3)c(O)c(Cl)cc12,0,7,1.1,2.3*,·,4%
Nc1c(C(=O)NC2CCCC2)c2nc3ccccc3nc2n1N,14,12,1.1,1.2,i,9%
COC(=O)c1c(NC(=O)c2ccc(Br)o2)sc(C)c1C,1,8,1,1.9,i,8%
NC(=O)CN1CCN(C(=O)NC2CCCCC2)CC1,1,2,1,1.1,i,1%
C=CCn1c(N)c(C(=O)NCC2CCCO2)c2nc3ccccc3nc21 (stereo not given),9,7,1,3.8*,·,8%
CCC(=O)Oc1ccc2c(C)c(Cl)c(=O)oc2c1,1,0,1.1,2.2*,·,1%
CC(C(=O)Nc1cccnc1)N1C(=O)C2C3C=CC(C3)C2C1=O (stereo not given),8,11,1,1.2,i,6%
Nc1ccccc1OCCOCCOCCOc1ccccc1N,10,15,1,1.1,i,8%
CCOC(=O)C(Cc1ccccc1)C(=O)Nc1nccs1 (stereo not given),12,1,1,1,+,18%
Cc1ccc(OCC(=O)NCc2ccccn2)c(Br)c1,3,6,1.1,1.1,i,3%
COc1ccc(S(=O)(=O)N(CCN2CCOCC2)Cc2cc(OC)ccc2OC)cc1,7,13,0.99,1.7,i,8%
COc1ccc(-c2cc(C(=O)N3CCOCC3)c3cc(C)ccc3n2)cc1,2,0,1.1,3.7*,·,1%
CCC(=O)N(CCO)Cc1cc2ccc(C)c(C)c2[nH]c1=O,10,12,1.1,1.6,i,10%
Nc1ccc2oc(-c3ccccn3)nc2c1,0,11,1.1,1.1,i,4%
COc1ccc(C2(O)CCN(CC(=O)Nc3nccs3)CC2)c(OC)c1,4,18,0.98,1,i,7%
SMILES,Spn MK inh,PMK inhibit,A340 absorber,Autofluor 339,DPM-DC inhibit,NADH coupling
COc1cccc2c(=O)c(C(=O)NCc3cccs3)c[nH]c12,4,14,1.1,3.7*,·,9%
CCOC(=O)N1CCC2(CC1)CC(=O)c1c(ccc3oc(C(=O)O)c(C)c13)O2,9,10,1,3.4*,·,4%
CCOC(=O)c1[nH]c2ccc(OC)cc2c1NC(=O)CN1CCN(c2ccccn2)CC1,0,41,1,2,+,25%
COC(=O)c1c(NC(=O)c2cccs2)sc2c1CCC(C)C2 (stereo not given),3,6,1.1,3.1*,i,5%
C=CCn1c(=O)c2ccccc2n2c(SCc3nnc(-c4ccccc4Br)o3)nnc12,4,15,0.98,1.1,i,7%
CCOC(=O)C1CCN(S(=O)(=O)c2cccc(-c3cn4cccnc4n3)c2)CC1,9,0,1.1,2.1*,·,5%
COC(=O)c1cc2oc(C)cc2n1CC(=O)Nc1cc(C)cc(C)c1,11,8,1,1.1,i,6%
COC(=O)c1ccc(NC(=O)CSc2nnc(CNc3ccc(F)cc3)n2C)cc1,11,12,1,1.1,i,8%
CCOc1ccc(-c2nnn(CC(=O)Nc3cccc(OC)c3)n2)cc1OCC,5,13,0.97,1.1,i,6%
COc1ccc(NC(=O)C2CCC(C)(C(=O)O)C2(C)C)cc1 (stereo not given),0,0,1.1,1.1,i,0%
CC(=O)Nc1nc2n(n1)C(c1ccccc1)C=C(c1ccccc1)N2 (stereo not given),7,12,1.1,1.8,i,12%
O=C(CSc1ccc2nnc(-c3cccc(F)c3)n2n1)NCC1CCCO1 (stereo not given),19,12,1,2.1*,i,14%
CCOC(=O)N1CCC(NC(=O)CSc2cc(=O)n(C)c3ccccc23)CC1,35,42*,1.1,1.7,+,38%
Cn1c(=N)c(S(=O)(=O)c2ccccc2)cc2c(=O)n3ccccc3nc21,3,13,1,2.8*,·,4%
Cc1cnc(N)c2c(=O)oc3ccccc3c12,5,6,1.1,2.1*,·,6%
CN(C)CCNc1oc(-c2ccccc2F)nc1C#N,4,13,1,2.5*,·,4%
CCN(c1ccccc1)S(=O)(=O)c1ccc2[nH]cc(C(=O)N3CCOCC3)c(=O)c2c1,0,22,1.1,2.1*,·,11%
CCOc1ccc(S(=O)(=O)Nc2nc3ccccc3nc2N2CCN(C)CC2)cc1,9,4,1.1,1.7,i,12%
COc1nc(OC/C(N)=N/O)nc(N2CCOCC2)n1,10,18,0.98,1,i,11%
COc1ccc(C2CC(c3cccs3)n3nc(N)nc3N2)cc1 (stereo not given),3,0,0.98,2*,i,1%
CCn1c(CNc2ccc(C)cc2C)nnc1SCC(=O)N1CCCc2ccccc21,4,12,1,1.1,i,5%
Cc1ccccc1-c1nnc(-c2ccccc2)o1,5,8,1,1.1,i,10%
